Measured values: PubChem BioAssay AID1159580 (chemical genetic matrix, 2015)
Several values for one entry are separate records, joined by “and”; a condition that tells them apart may be missing. Equal values may be shown once. The campaign covered roughly 5,500 compounds. About 2,000 (36%) were called active. Roughly 18% stayed inconclusive and do not appear here. No stated cut-off is given here; in the data, active means normalized growth mostly below about 0.91 (no sharp cut-off); inconclusive means no clear call, values can overlap the other calls; inactive means mostly above about 0.92. This is one part of the list.

Assay: chemical genetic growth profiling, strain panel (AID 1159580);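 further: tested at 20 µM; growth read once vehicle control cultures reached saturation at 30 °C; 1 = growth at the plate median or of vehicle wells; lower values mean less growth of the strain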
Conditions: growth OD

Measured: normalized growth

CN1CCN(C2=Nc3cc(Cl)ccc3Nc3ccccc32)CC1
inactive: S. cerevisiae deletion strains, locus YJR066W, strain TOR1, hits give low values 0.997 | S. cerevisiae deletion strains, locus YJR075W, strain HOC1, hits give low values 0.982 | S. cerevisiae deletion strains, locus YKL009W, strain mrt4, hits give low values 1.01 | S. cerevisiae deletion strains, locus YKL068W, hits give low values 1.01 | S. cerevisiae deletion strains, locus YKL085W, strain MDH1 (second series), hits give low values 1.04 | S. cerevisiae deletion strains, locus YKL085W, strain MDH1, hits give low values 1.04 | S. cerevisiae deletion strains, locus YKL160W, strain elf1, hits give low values 0.972 | S. cerevisiae deletion strains, locus YKL190W, strain CNB1, hits give low values 1.02 | S. cerevisiae deletion strains, locus YKR001C, strain vps1, hits give low values 1.03 | S. cerevisiae deletion strains, locus YKR026C, strain gcn3, hits give low values 0.988 | S. cerevisiae deletion strains, locus YKR091W, strain srl3, hits give low values 0.98 | S. cerevisiae deletion strains, locus YLL001W, strain dnm1, hits give low values 0.984 | S. cerevisiae deletion strains, locus YLL026W, hits give low values 1 | S. cerevisiae deletion strains, locus YLL041C, strain sdh2, hits give low values 0.992 | S. cerevisiae deletion strains, locus YLR027C, strain aat2, hits give low values 0.988 | S. cerevisiae deletion strains, locus YLR039C, strain RIC1, hits give low values 1.25 | S. cerevisiae deletion strains, locus YLR058C, strain SHM2, hits give low values 1.01 | S. cerevisiae deletion strains, locus YLR102C, strain apc9, hits give low values 1.02 | S. cerevisiae deletion strains, locus YLR113W, strain HOG1, hits give low values 1.01 | S. cerevisiae deletion strains, locus YLR221C, strain rsa3, hits give low values 1.01 | S. cerevisiae deletion strains, locus YLR258W, strain gsy2, hits give low values 0.983 | S. cerevisiae deletion strains, locus YLR262C, strain YPT6 (second series), hits give low values 1.05 | S. cerevisiae deletion strains, locus YLR262C, strain YPT6, hits give low values 1.2 | S. cerevisiae deletion strains, locus YLR268W, strain sec22, hits give low values 1.01 | S. cerevisiae deletion strains, locus YLR320W, strain mms22, hits give low values 0.952 | S. cerevisiae deletion strains, locus YLR330W, strain CHS5, hits give low values 1.02 | S. cerevisiae deletion strains, locus YLR342W, strain FKS1 (second series), hits give low values 1.04 | S. cerevisiae deletion strains, locus YLR342W, strain FKS1, hits give low values 0.953 | S. cerevisiae deletion strains, locus YLR357W, strain rsc2, hits give low values 1.01 | S. cerevisiae deletion strains, locus YLR370C, strain arc18, hits give low values 0.984 | S. cerevisiae deletion strains, locus YLR371W, strain rom2, hits give low values 1.03 | S. cerevisiae deletion strains, locus YLR384C, strain iki3, hits give low values 0.984 | S. cerevisiae deletion strains, locus YLR418C, strain cdc73, hits give low values 0.955 | S. cerevisiae deletion strains, locus YML016C, strain PPZ1, hits give low values 1.01 | S. cerevisiae deletion strains, locus YML032C, strain rad52, hits give low values 0.935 | S. cerevisiae deletion strains, locus YML120C, strain ndi1, hits give low values 0.98 | S. cerevisiae deletion strains, locus YML124C, strain tub3, hits give low values 1.02 | S. cerevisiae deletion strains, locus YMR058W, strain fet3, hits give low values 0.982 | S. cerevisiae deletion strains, locus YMR078C, strain ctf18, hits give low values 1.02 | S. cerevisiae deletion strains, locus YMR125W, strain sto1, hits give low values 0.943 | S. cerevisiae deletion strains, locus YMR129W, hits give low values 0.99 | S. cerevisiae deletion strains, locus YMR205C, strain PFK2, hits give low values 0.977 | S. cerevisiae deletion strains, locus YMR223W, strain ubp8, hits give low values 1.02 | S. cerevisiae deletion strains, locus YMR231W, strain pep5, hits give low values 0.986 | S. cerevisiae deletion strains, locus YMR263W, strain SAP30, hits give low values 0.986 | S. cerevisiae deletion strains, locus YMR307W, strain GAS1, hits give low values 1.1 | S. cerevisiae deletion strains, locus YNL067W, strain RPL9B, hits give low values 0.974 | S. cerevisiae deletion strains, locus YNL071W, strain lat1, hits give low values 0.937 | S. cerevisiae deletion strains, locus YNL128W, strain TEP1, hits give low values 0.991 | S. cerevisiae deletion strains, locus YNL153C, strain GIM3, hits give low values 0.993 and 1.01 | S. cerevisiae deletion strains, locus YNL175C, strain NOP13, hits give low values 0.999 | S. cerevisiae deletion strains, locus YNL183C, strain NPR1, hits give low values 0.99 | S. cerevisiae deletion strains, locus YNL209W, strain ssb2, hits give low values 0.973 | S. cerevisiae deletion strains, locus YNL224C, strain SQS1, hits give low values 1.01 | S. cerevisiae deletion strains, locus YNL233W, strain BNI4, hits give low values 0.988 | S. cerevisiae deletion strains, locus YNL248C, strain rpa49, hits give low values 0.957 | S. cerevisiae deletion strains, locus YNL250W, strain rad50, hits give low values 0.966 | S. cerevisiae deletion strains, locus YNL271C, strain bni1, hits give low values 1.01 | S. cerevisiae deletion strains, locus YNL298W, strain CLA4, hits give low values 0.984 | S. cerevisiae deletion strains, locus YNL307C, strain MCK1, hits give low values 0.995 | S. cerevisiae deletion strains, locus YNL322C, strain KRE1 (second series), hits give low values 0.956 | S. cerevisiae deletion strains, locus YNL322C, strain KRE1, hits give low values 1.01 | S. cerevisiae deletion strains, locus YNR049C, strain mso1, hits give low values 0.99 | S. cerevisiae deletion strains, locus YNR052C, strain pop2, hits give low values 1.01 | S. cerevisiae deletion strains, locus YOL006C, strain TOP1, hits give low values 0.988 | S. cerevisiae deletion strains, locus YOL012C, strain htz1 2.02 | S. cerevisiae deletion strains, locus YOL147C, strain pex11, hits give low values 1.02 | S. cerevisiae deletion strains, locus YOR001W, strain rrp6, hits give low values 0.996 | S. cerevisiae deletion strains, locus YOR061W, strain CKA2, hits give low values 1.01 | S. cerevisiae deletion strains, locus YOR069W, strain VPS5, hits give low values 1.07 | S. cerevisiae deletion strains, locus YOR070C, strain gyp1, hits give low values 0.989 | S. cerevisiae deletion strains, locus YOR080W, strain dia2, hits give low values 0.974 | S. cerevisiae deletion strains, locus YOR083W, strain WHI5, hits give low values 0.92 | S. cerevisiae deletion strains, locus YOR106W, strain vam3, hits give low values 0.978 | S. cerevisiae deletion strains, locus YOR136W, strain idh2, hits give low values 1.02 | S. cerevisiae deletion strains, locus YOR144C, strain elg1, hits give low values 1.01 | S. cerevisiae deletion strains, locus YOR184W, strain ser1, hits give low values 1.03 | S. cerevisiae deletion strains, locus YOR231W, strain MKK1, hits give low values 1.01 | S. cerevisiae deletion strains, locus YOR265W, strain rbl2, hits give low values 0.993 | S. cerevisiae deletion strains, locus YOR270C, strain vph1, hits give low values 0.96 | S. cerevisiae deletion strains, locus YOR290C, strain snf2, hits give low values 0.943 | S. cerevisiae deletion strains, locus YOR316C, strain cot1, hits give low values 1.03 | S. cerevisiae deletion strains, locus YPL051W, strain arl3, hits give low values 0.965 | S. cerevisiae deletion strains, locus YPL055C, strain LGE1, hits give low values 0.93 | S. cerevisiae deletion strains, locus YPL078C, strain atp4, hits give low values 0.959 | S. cerevisiae deletion strains, locus YPL106C, strain sse1, hits give low values 0.999 | S. cerevisiae deletion strains, locus YPL240C, strain hsp82, hits give low values 0.979 | S. cerevisiae deletion strains, locus YPL241C, strain CIN2, hits give low values 1.05 and 1 | S. cerevisiae deletion strains, locus YPL256C, strain CLN2, hits give low values 1.05 | S. cerevisiae deletion strains, locus YPR119W, strain clb2, hits give low values 1.01 | S. cerevisiae deletion strains, locus YPR141C, strain kar3, hits give low values 1.02 | S. cerevisiae deletion strains, locus YPR163C, strain tif3, hits give low values 1.01 | S. cerevisiae deletion strains, locus YPR167C, strain met16, hits give low values 1.02 | S. cerevisiae deletion strains, strain wtn01, hits give low values 1 | S. cerevisiae strains, strain wild type, hits give low values 1.02
